Assay results taken from PubChem BioAssay (NCI).
About 83,000 compounds went through this panel and 20% of them were active in at least one assay; those are over-represented in the sample as a whole.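 Cell lines were cultured in 96-well plates, exposed to a single compound concentration, and assessed for percent growth 48 hours later.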 A number with no mark means an inactive call. The source made the active and inactive calls. How the source made its calls: active means growth percent below 10; inactive means the rest.

What was measured:
Assay in all cases: NCI-60 one-dose screen, 48 h (100 = growth as untreated, 0 = no growth, -100 = all killed)
Details in all cases: 10 µM unless noted
[1] = system: DU-145 prostate
[2] = system: K-562 leukemia
[3] = system: MALME-3M melanoma
[4] = system: MDA-MB-231 breast
[5] = system: RXF 393 renal
[6] = system: SF-268 CNS
[7] = system: SF-295 CNS
[8] = system: SF-539 CNS
[9] = system: UACC-257 melanoma
[10] = system: M14 melanoma
[11] = system: HCT-15 colon
[12] = system: HT29 colon
[13] = system: SNB-75 CNS
[14] = system: SNB-19 CNS
[15] = system: U251 CNS
[16] = system: PC-3 prostate
[17] = system: SK-MEL-5 melanoma
[18] = system: UACC-62 melanoma
[19] = system: LOX IMVI melanoma
[20] = system: SK-MEL-28 melanoma

Structure (SMILES)	growth [1] [%]	growth [2]	growth [3]	growth [4]	growth [5]	growth [6] [%]	growth [7] [%]	growth [8] [%]	growth [9] [%]	growth [10] [%]	growth [11]	growth [12] [%]	growth [13]	growth [14]	growth [15]	growth [16] [%]	growth [17] [%]	growth [18] [%]	growth [19]	growth [20] [%]
NC[C@@H]1CCN(c2cc3c(cc2F)c(=O)n(N)c(=O)n3Cc2ccc(-c3ccccc3)cc2)C1	102	-44% (active)	121%	89.7%	74.7%	83.1	96.5	90	112	68.8	50.1%	30.4	77.9%	102%	64.5%	71.4	72.4	94.6	78.9%	113
CC(C)CSc1nc(Nc2ccccc2)c(C#N)c(-c2ccc(F)cc2)n1	75.9	50.7%	-5.57% (active)	-3.62% (active)	2.42% (active)	37.7	16.2	22.4	66.2	31.6	67.4%	50.7	-16.2% (active)	5.61% (active)	-32.5% (active)	47.7	80.5	70.9	4.45% (active)	84.5
N#Cc1ccc(C2C3=C(CCCC3=O)OC3=C2C(=O)c2ccccc2C3=O)cc1 (stereo not given)	86.8	40.3%	83.4%	5.78% (active)	102%	70.9	91.7	30.5	52.3	81.8	74.5%	97.1	62.6%	105%	70%	72.6	61.1	35.1	9.4% (active)	112
CCOC(=O)/C=C1\SC(=Nc2ccc(C#N)cc2)N(CCN2C(=O)/C(=C/C(=O)OCC)SC2=Nc2ccc(C#N)cc2)C1=O	41.7	7.43% (active)	98.6%	16.3%	49.7%	29.7	76.8	41.6	77.3	52.3	2.58% (active)	15.7	53.6%	28.2%	-7.96% (active)	39.6	58.8	33.6	0.0355% (active)	97
